VHR inh color: VHR1 phosphatase inhibitors, primary screen, biochemical, colorimetric, HTS | hit rate 0.7% among 50,000 | AID 1992, 2009 | recombinant VHR phosphatase, colorimetric substrate read-out | inhibition, % at 20 µM | Dual specificity protein phosphatase 3 (Homo sapiens), P51452; in the data active = inhibition above about 60%
Target sequence (P51452 whole entry, looked up): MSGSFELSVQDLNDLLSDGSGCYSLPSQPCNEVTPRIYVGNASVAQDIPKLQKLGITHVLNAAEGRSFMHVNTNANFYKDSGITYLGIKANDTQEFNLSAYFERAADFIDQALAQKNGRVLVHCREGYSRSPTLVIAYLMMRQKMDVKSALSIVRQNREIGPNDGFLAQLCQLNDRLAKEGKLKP
* marks the source's active call; other numbers are inactive results. This excerpt belongs to a sample that is enriched for hits.

SMILES	VHR inh color
Cc1ccc(/C=C(\C#N)c2nc(-c3ccc(C)c(C)c3)cs2)o1	60
Cc1cc(/C=C2\C(=O)NC(=S)N(c3ccc(Cl)cc3)C2=O)c(C)n1C	5
CCc1ccc(/C=C2\C(=O)NN(c3ccccc3)C2=O)cc1	-16
COc1ccc(C2CC(=O)C3=C(C2)NC(C)=C(C#N)C3c2ccc(N(C)C)cc2)cc1 (stereo not given)	17
CCOC(=O)/C=C(\C)Nc1cc(-c2ccc(Cl)cc2)[nH]n1	6
COc1ccc(C2CC(C(F)(F)F)n3nc(C(=O)NCCCN4CCOCC4)c(Cl)c3N2)cc1OC (stereo not given)	-43
C=C(CC(Cc1ccccc1)C(=O)O)c1ccccc1 (stereo not given)	97*
COc1cc(Cl)ccc1NC(=O)c1c(O)c2ccccc2n(CC(C)C)c1=O	-28
Cc1cc(/C=N\Nc2ccc([N+](=O)[O-])cn2)c(C)n1-c1ccc(C(=O)O)cc1	22
Cc1cc(/C=C2/SC(=O)NC2=O)c(C)n1-c1cccc(Cl)c1	-3
COc1cccc(NC(=O)C2(C)CC3c4ccccc4C2c2ccccc23)c1 (stereo not given)	-16
CCOC(=O)c1cnc2c(C)c(-c3ccccc3)[nH]n2c1=O	0
O=[N+]([O-])c1ccc(S(=O)(=O)N/N=C/c2ccco2)cc1	-5
O=C(Nc1ncc(Cc2ccc(F)cc2)s1)C1CCCCC1	-19
Cc1cc(=O)[nH]c(SCC(=O)c2ccc(Br)cc2)n1	5
CC(=O)Oc1cccc2c1C(=O)c1ccccc1C2=O	103
S=C(S)N(CCN(Cc1cccs1)C(=S)S)Cc1cccs1	98*
c1ccc2[nH]c(CSc3nc4ccccc4s3)nc2c1	2
Cc1cc(/C=N/Nc2ccc([N+](=O)[O-])cn2)c(C)n1-c1ccc(F)cc1	87*
CCOC(=O)c1ccc(N2C(=O)C=CC2=O)cc1	49
CCc1cc(=O)oc2cc(OCc3ccc(F)cc3)ccc12	-1
Cc1ccc(C(=O)N(C)C2CCCCC2)cc1[N+](=O)[O-]	-12
COc1ccccc1N1C(=O)C(=Cc2cccn2C)C(=O)NC1=S	77*
Cn1c(-c2nc3ccccc3n2C)nc2ccccc21	-7
O=C1CC(c2ccccc2)CC2=C1C(c1ccc(F)c(F)c1)Nc1ccccc1N2 (stereo not given)	104*
SMILES	VHR inh color
COc1ccc(N2C(=O)NC(=O)/C(=C/c3cn(CCOc4ccccc4OC)c4ccccc34)C2=O)cc1	-15
O=C(O)CCCN1C(=O)/C(=C/C=C/c2ccccc2)SC1=S	3
CCC(=O)N1c2ccccc2NC2=C(C(=O)CC(c3ccccc3)C2)C1c1ccc(OC)cc1 (stereo not given)	103*
CCOc1ccccc1NC(=O)c1c(N)sc2c1CCCCC2	75*
COc1ccc(C2CC(=O)C3=C(C2)Nc2ccccc2NC3c2ccc3ccccc3c2)cc1 (stereo not given)	11
COc1ccc(C2CC(=O)C3=C(C2)Nc2ccccc2NC3c2cccc(OC)c2OC)cc1OC (stereo not given)	-1
O=C1NC(=S)N(c2ccc(Br)cc2)C(=O)/C1=C\c1ccc(-c2ccc([N+](=O)[O-])cc2)o1	14
O=C(O)CSc1nnc(-c2sc3ccccc3c2Cl)n1-c1ccccc1	-10
Cc1c(Cl)cccc1N=C1NC(=O)/C(=C/c2ccc3c(c2)OCO3)S1	24
O=C1NC(=S)N(c2cccc(Br)c2)C(=O)/C1=C/c1ccco1	89*
Cc1cc(/C=N\Nc2ccc([N+](=O)[O-])cn2)c(C)n1-c1ccccc1F	-4
Cc1ccc(C(C)C)c(OC(=O)c2ccccc2[N+](=O)[O-])c1	-5
C#CCn1cc(/C=C2\C(=O)NC(=O)N(c3ccc(Cl)cc3)C2=O)c2ccccc21	82*
N#CC(C#N)=C1C(=O)N(Cc2ccc3c(c2)OCO3)c2ccccc21	4
COc1ccccc1/C=C1\SC(=S)N(CCC(=O)Nc2cccc(C)c2)C1=O	-27
Cc1ccc(S(=O)(=O)/N=C2\C=CC(=O)C=C2Cl)cc1	60
O=C(/C=C/c1ccccc1)Nc1nc2ccc(Br)cc2s1	-20
Cc1c(Cl)cccc1NC(=O)C1(C)CC2c3ccccc3C1c1ccccc12 (stereo not given)	79*
CCOC(=O)c1c(NC(=O)CCN2CCN(C)CC2)sc2c1CCCC2	-8
COc1ccc(-c2cc(C(=O)NCCc3ccccc3)c3ccccc3n2)cc1OC	-12
O=C1c2ccccc2CCC1C1(O)C(=O)Nc2ccccc21 (stereo not given)	-1
O=C(c1c(F)cccc1F)N1CCN(c2cc(N3CCCCC3)c(F)cc2[N+](=O)[O-])CC1	5
O=C(Nc1cccc(-c2cn3ccccc3n2)c1)c1ccccc1Cl	-16
O=C1NC(=O)N(c2ccccc2)C(=O)/C1=C\c1ccc(-c2ccc(C(=O)O)cc2)o1	-20
C=C(C)CSc1nc2sc3c(c2c(=O)n1CC(=C)C)CC(C)(C)OC3	0
SMILES	VHR inh color
CCOC(=O)C1=C(C)N=c2s/c(=C\c3cc4c(cc3Br)OCO4)c(=O)n2C1c1ccc(OC)cc1 (stereo not given)	-23
CC(=O)N(c1ccccc1)c1c(F)c(F)c(F)c(F)c1F	-3
COc1ccc(C2C3=C(CC(C)(C)CC3=O)NC3=C2C(=O)CC(C)(C)C3)cc1Br	-24
N#Cc1c(N)sc2c1CCN(Cc1ccccc1)C2	102*
COc1ccc(C2CC(=O)C3=C(C2)Nc2ccccc2NC3c2ccc(OC)c(OC)c2)cc1 (stereo not given)	7
CCc1nnc(NC(=O)C2CCCC2)s1	-20
Cc1ccc(-c2nc3ncccc3o2)cc1NC(=O)C1CCCCC1	3
c1ccc(OCCSc2nc3ccccc3o2)cc1	-1
O=C1NN(c2ccc(Cl)c(Cl)c2)C(=O)/C1=C/c1ccc(Cl)c([N+](=O)[O-])c1	83*
O=C1C=CC(=O)C(/C(=C/NCc2ccccc2)[N+](=O)[O-])=C1	86*
COC(=O)CN1C(=O)/C(=C\c2c(F)cccc2Cl)SC1=S	-18
O=C1CCCC2=C1C(c1ccc(F)cc1)Nc1ccc(C(=O)c3ccccc3)cc1N2 (stereo not given)	35
O=C(COc1ccccc1Cl)Nc1nc(-c2ccccc2)cs1	-8
CCOc1ccc(N2C(=O)/C(=C/c3ccco3)C(=O)NC2=S)cc1	80*
COc1ccc(NC(=O)c2ccccc2C(F)(F)F)c(OC)c1	-43
O=C(Nc1ccc2ccccc2c1)c1cccc(NC(=O)c2cccs2)c1	-9
N#CC1=C(SCc2ccccc2)NC(=O)C(C#N)C12CCCCC2 (stereo not given)	-9
Cc1cccc(N2C(=O)NC(=O)/C(=C/c3cccn3-c3ccc([N+](=O)[O-])cc3)C2=O)c1	-2
O=C(Oc1ccc(/C=N/O)cc1)c1ccc(Br)cc1	104*
CCN(CC)c1ccc(Nc2nc(-c3sc(N)nc3C)cs2)cc1	101*
Cc1ccccc1N1C(=O)NC(=O)/C(=C\c2ccc(OCc3cccc(C(=O)O)c3)cc2)C1=O	6
CC1=C(C(=O)Nc2cc(Cl)ccc2C)C(c2ccccc2Cl)NC(=O)N1 (stereo not given)	-5
Cc1nc(C)c(-c2csc(Nc3ccc(O)cc3)n2)s1	68
Cc1cc(C=O)c(C)n1-c1ccc([N+](=O)[O-])cc1	6
CN=C(C)C1=C(O)C(C(=O)OC)C(C)(C)CC1=O (stereo not given)	5
O=[N+]([O-])c1ccccc1OCCOc1ncnc2ccccc12	-16
